Experimental findings from PubChem BioAssay AID504332 (National Center for Advancing Translational Sciences (NCATS), 2011) are described below.

Among all 350,000 compounds or so, about 31,000 (8.9%) were called active. Not shown: some 15% with an inconclusive outcome. Calls come from the whole dose curve; as a rule, active = well fitted inhibition curve with a large enough effect; inconclusive = small, poorly fitted or top-dose-only effect; inactive = no such curve, though single readings can be large or run the other way. The entries come from a sample that favours actives as a whole. Entries that show only a call come without a potency.
Potency is the fitted concentration of half-maximal effect.

Histone-lysine N-methyltransferase EHMT2 (Homo sapiens), sequence (Q96KQ7 913-1193 limits assumed): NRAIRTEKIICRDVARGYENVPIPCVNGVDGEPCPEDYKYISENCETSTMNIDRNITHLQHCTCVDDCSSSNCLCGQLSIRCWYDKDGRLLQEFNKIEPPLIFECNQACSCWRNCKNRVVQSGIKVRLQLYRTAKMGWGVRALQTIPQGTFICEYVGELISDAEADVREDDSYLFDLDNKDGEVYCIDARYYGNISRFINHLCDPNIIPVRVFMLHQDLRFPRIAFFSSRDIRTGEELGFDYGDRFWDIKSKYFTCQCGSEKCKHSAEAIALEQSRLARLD

The assay deals with Histone-lysine N-methyltransferase EHMT2 (Homo sapiens) (UniProt Q96KQ7). The assay can be described thus: qHTS Assay for Inhibitors of Histone Lysine Methyltransferase G9a. Note: nearly all actives have a fitted effect of over 75% in size. The note with it: G9a H3K9 monomethylation, AlphaScreen, 2 h; series mostly up to 59 µM. Put shortly:
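Quantitative HTS format: methyltransferase activity on a biotin-tagged H3K9 peptide is measured by AlphaScreen, using a rabbit anti-monomethyl-H3K9 antibody with streptavidin donor and anti-IgG acceptor beads. Final levels are 20 nM enzyme, 500 nM peptide, 20 uM SAM; 2 h RT.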
A general note: qHTS replaces the single test concentration by a dilution series.
`O=S(=O)(NCc1ccc(Cl)cc1Cl)c1cccs1`: the activity, negative = inhibition was 14.7% [at 0.501 µM] (inactive). As for `CNC(=S)NNC(=O)c1ccc(N(C)C)cc1`, the Potency entry is “inactive”.

As for `O=c1c2ccccc2nnn1CSc1nc2sc3c(c2c(=O)n1CC1CCCO1)CCC3` (stereo not drawn), the Potency entry is “inactive”. Same read-out and setting: for `CCNC(=O)Cn1nc(C)n2c(cc3c(OC)cccc32)c1=O` the value was “inactive”; for `CCc1noc(C)c1C(=O)NNC(=O)c1ccc(F)cc1`, “inactive”. The same measure, in the same setting: in the case of `CC(C)Nc1ccc(-n2nc3ccccc3[n+]2[O-])cc1` it was “inactive”.

As to `O=C(CCn1nnnc1CN1CCOCC1)N1CCC(c2ccccc2Cl)C1` (stereo not drawn), the activity, negative = inhibition was 68.2% [at 102 µM] (inactive).

As to `COc1cccc(N(CC(=O)NC2CCCC2)C(=O)Cn2nnc(-c3ccc(C)o3)n2)c1`, the Potency result was “inactive”. In the case of `O=C(OCc1cc(=O)n2nc(C3CC3)sc2n1)c1ccccc1Cl`, the Potency result was “inactive”. As for `O=C(NCCCO)c1nn(-c2ccc(Cl)cc2)nc1CO`, the Potency result is “inactive”. On to `COc1ccc(CCNC(=O)CN(C)S(=O)(=O)c2ccc3nc(C)sc3c2)cc1OC`, for which the Potency entry is “inactive”.

Turning to `Cc1nc2ccccn2c(=O)c1NC(=O)c1cccs1`, the activity, negative = inhibition is 2.42% [at 102 µM] (inactive).

On to `COc1ccc(CNC(=O)COC(=O)c2c(C)nn(-c3ccccc3)c2C)cc1OC`, for which the Potency entry is “inactive”. Same read-out and setting: in the case of `Cc1cc(O)ccc1-c1cnc2ccccc2n1` it was 14.1 µM (active). On to `C=CCOc1ccc(C(=O)Nc2ccccc2C(=O)N2CCCC2)cc1`, for which the activity, negative = inhibition was 0.754% [at 102 µM] (inactive). As to `CC(=O)N1CCc2cc(S(=O)(=O)NC(Cc3ccccc3)C(=O)NCc3ccc(C)cc3)ccc21` (stereo not drawn), the Potency result is “inactive”.

`Cc1ccc(-c2n[nH]c(=S)n2/N=C/c2cc3c(cc2[N+](=O)[O-])OCO3)cc1`: the Potency was 1.26 µM (active). As for `O=C(Oc1ccc(Br)cc1C(=S)N1CCOCC1)c1cccc([N+](=O)[O-])c1`, the Potency was 7.08 µM (active).

As to `COc1cccc(-n2c(N)cc(=O)nc2SCC(=O)Nc2cc(C)on2)c1`, the Potency result is “inactive”. On to `COCCSc1nnc(NC(=O)CCS(=O)(=O)Cc2ccccc2)s1`, for which the activity, negative = inhibition was 15.9% [at 102 µM] (inactive).

`O=C(COC(=O)Cn1cnc2ccccc2c1=O)NCc1ccccc1Cl`: the Potency entry is “inactive”. Same read-out and setting: for `CCCN1CCN(CCCNC(=O)Cn2nc(CC)n3c(cc4occc43)c2=O)CC1` the value was “inactive”; for `O=C(CC1SC(=Nc2ccccc2)N(Cc2ccccn2)C1=O)Nc1cccc(Cl)c1` (stereo not drawn), 8.91 µM (active); for `N#Cc1ccc(-c2cccs2)nc1SCc1ccc(Br)cc1`, “inactive”. On to `CC(=O)c1ccc(Cc2ncc(C(F)(F)F)cc2Cl)s1`, for which the Potency entry is “inactive”. Same read-out and setting: in the case of `COc1ccc(C(=O)CC(=O)c2ccc(C)cc2)c(O)c1` it was “inactive”; in that of `Cc1ccc(C(=O)c2ccc(N3CCN(C)CC3)c([N+](=O)[O-])c2)cc1`, “inactive”; in that of `O=C(O)CCCn1cc(NC(=O)COc2cccc(Cl)c2)cn1`, “inactive”. On the same count and under the same terms, for `O=C(CCCCCn1c(=S)[nH]c2ccsc2c1=O)NC1CCCCC1` the value was 10 µM (active). On to `O=C(CCN1C(=O)/C(=C/c2cccs2)SC1=S)NNC(=O)c1cccc(O)c1`, for which the Potency result was “inactive”.

With `CCOC(=O)c1ccc(NC(=O)c2nc(SCc3ccc(F)cc3)ncc2Cl)cc1`, the Potency entry is “inactive”. Same read-out and setting: for `O=C(N/N=C/c1cccc(Br)c1)c1ccc(N2CCCC2=O)cc1` the value was 79.4 µM (active); for `Cc1ccc(-n2ncc(C(=O)N(C)Cc3ccccc3)c2-n2cccc2)cc1`, “inactive”; for `COc1cccc(N2CC(NC(=O)/C=C\c3ccccc3)CC2=O)c1` (stereo not drawn), “inactive”. Regarding `Cc1ccccc1NC(=O)Cc1nc(COC(=O)c2cccnc2Cl)cs1`, the Potency entry is “inactive”.

Turning to `CC(C)OCC(O)CN1CCN(C(c2ccccc2)c2ccccc2)CC1` (stereo not drawn), the Potency is 50.1 µM (active).

Regarding `COc1cc(/C=C2/C(=O)ON=C2C)ccc1OCc1cccc(F)c1`, the Potency is 50.1 µM (active). For `COc1cc(CN2CC(C)CC(C)C2)cc([N+](=O)[O-])c1O` (stereo not drawn), the Potency result was “inactive”. Take `S=C(NCc1ccco1)Nc1ccc2c(c1)OCCO2`: the Potency is 44.7 µM (active). Regarding `CCSc1ncc(Cl)c(C(=O)Nc2c(C(=O)c3ccccc3)oc3ccccc23)n1`, the Potency entry is “inactive”. Same read-out and setting: in the case of `CC1=C(C(=O)Nc2ccccc2Cl)C(c2cccs2)n2ncnc2N1` (stereo not drawn) it was “inactive”; in that of `O=C(NCCCO)C(=O)Nc1c2c(nn1-c1ccc(F)cc1)CSC2`, 11.2 µM (active).

Turning to `CC(C)(C)c1ccc(S(=O)(=O)N2CCN(C(=O)c3ccc4c(c3)C(=O)N(Cc3ccncc3)C4=O)CC2)cc1`, the Potency entry was “inactive”.

As for `O=C(CCCN1CCc2[nH]c3ccc(F)cc3c2C1)c1ccc(F)cc1`, the Potency was 50.1 µM (active). On to `Cc1ccc2[nH]c3c(=O)n(CC(=O)NC(C)C)ncc3c2c1`, for which the Potency entry was “inactive”.

Consider `COc1ccccc1CNC(=O)COn1nnc2ccc(S(=O)(=O)N3CCOCC3)cc21`, for which the Potency result was “inactive”. The same measure, in the same setting: in the case of `Cc1ccc(S(=O)(=O)N2CCOCC2)cc1C(=O)NCc1ccc(F)cc1` it was “inactive”. With `Cc1cccc(N2CCN(C(=O)c3ccc4c(c3)CCN4S(=O)(=O)c3ccccc3)CC2)c1C`, the Potency result is “inactive”. Still for that read-out and setting: in the case of `O=C(Nc1ccc2nc(SCC(=O)N3CCCc4ccccc43)sc2c1)c1ccc(F)cc1` it was “inactive”; in that of `CC(=O)N1CCN(C(=O)c2cc(-c3ccc(Cl)s3)nc3ccccc23)CC1`, “inactive”; in that of `COc1ccc(OCC(=O)Nc2nnc(-c3ccco3)s2)cc1`, 50.1 µM (active). For `Cc1ccc(CN2CCN(Cc3ccccc3-c3ccco3)CC2CCO)o1` (stereo not drawn), the Potency entry was “inactive”. Turning to `COc1ccc(C)cc1NC(=O)c1cc(-c2ccccc2)nc2c1cnn2C(C)C`, the activity, negative = inhibition is 0.616% [at 12.7 µM] (inactive). With `O=C(CN1CCCCCC1)Nc1ccc(Cl)cc1F`, the Potency result is “inactive”. Regarding `O=C(CN1C(=O)c2cccc3cccc1c23)Nc1ccccc1`, the Potency result is “inactive”. For `Cc1ccc(C)c2[nH]c(=O)c(CN(Cc3cccnc3)C(=S)NCc3ccco3)cc12`, the Potency was 50.1 µM (active). On the same count and under the same terms, in the case of `COc1ccccc1N(C)S(=O)(=O)c1ccc(Cl)c(C(=O)Nc2ccncc2)c1` it was “inactive”. For `COc1ccc(OCCNC(=O)c2cc(C3CC3)nc3c2cnn3C(C)C)cc1`, the Potency entry was “inactive”. Still for that read-out and setting: for `O=C(Nc1ncccc1O)c1ccc(S(=O)(=O)N2CCCCCC2)cc1` the value was “inactive”; for `CCC1=Nc2cc(C(=O)NCCCOC(C)C)ccc2Sc2ccc(C)cc21`, “inactive”; for `Cc1cccc(N2CCN(c3c(CN4CCCC4)c(=O)oc4ccccc34)CC2)c1C`, “inactive”. With `Cc1ccc([C@@H]2CC=C(C(=O)O)[C@H](c3cccc(Cl)c3)N2S(=O)(=O)c2ccc(C)cc2)cc1`, the activity, negative = inhibition was 3.76% [at 2.33 µM] (inactive).

Consider `Cc1ccc(S(=O)(=O)NNC(=O)/C=C/c2cccc(F)c2)cc1`, for which the activity, negative = inhibition was 10.6% [at 102 µM] (inactive). Same read-out and setting: for `CC(=O)Nc1ccc(NC(=O)CCN2C(=O)C3CC=CCC3C2=O)cc1` (stereo not drawn) the value was -17% [at 12.7 µM] (inactive).

Consider `CN(C)[C@@H]1C(=O)C(C(N)=O)=C(O)[C@@]2(O)C(=O)C3=C(O)c4c(O)ccc(Cl)c4[C@@H](O)[C@H]3C[C@@H]12`, for which the Potency is 7.94 µM (active). Regarding `O=C(CC1CCCCC1)NCc1ccccc1`, the Potency entry is “inactive”. `COc1ccc2c(C)c(CCC(=O)NCc3ccc(OC)c(OC)c3)c(=O)oc2c1`: the Potency result was “inactive”. Regarding `COc1ccc(NC(=O)CCN2CCN(CCO)CC2)cc1`, the Potency entry was “inactive”. With `COc1cccc(C(=O)Nc2ccc(-c3cc(C(F)(F)F)nn3-c3ccccc3)cc2)c1`, the Potency entry was “inactive”.

On to `COc1ccccc1N1N=C(c2cccs2)CC1c1ccccc1` (stereo not drawn), for which the Potency entry is “inactive”. On the same count and under the same terms, for `COc1ccc(Nc2nc(Cl)nc(NCc3ccco3)n2)cc1` the value was “inactive”; for `O=C(CNC(=O)c1ccc(Cl)cc1Cl)NCC(=O)Nc1ccccc1N1CCOCC1`, 89.1 µM (active). The same measure, in the same setting: for `COC(=O)Cc1ccc(NC(=S)NCc2ccccc2)cc1` the value was “inactive”; for `COc1cc(C(=O)N2CCOCC2)cc(OC)c1OC`, “inactive”. The same measure, in the same setting: in the case of `Cc1cc(C2=NNC(=Nc3ccc(S(=O)(=O)N4CCOCC4)cc3)SC2)c(C)n1CC1CCCO1` (stereo not drawn) it was 7.94 µM (active); in that of `COc1ccc(CCNC(=O)Cn2c(=O)cc(C(F)(F)F)c3c(C)nn(C)c32)c(OC)c1`, “inactive”. As for `Cc1cc(NC(=O)Cn2nc(C(F)(F)F)c3c2CCCC3)no1`, the Potency entry was “inactive”. On the same count and under the same terms, for `COc1cc(OC)c(N(C)C(=O)c2cc3c(=O)oc4ccccc4c3s2)cc1Cl` the value was “inactive”.

Regarding `Cc1nnc(SCC(=O)Nn2cnnc2)s1`, the Potency entry was “inactive”. For `Cc1ccc(C)c(NC(=S)NCC(c2cccnc2)N2CCOCC2)c1` (stereo not drawn), the Potency result is “inactive”. `CNC(=S)N/N=C/c1cn(Cc2ccc(C)cc2)c2ccccc12`: the Potency is 44.7 µM (active). On the same count and under the same terms, for `CCOc1c(CNCc2ccc(C(=O)O)cc2)cccc1OC` the value was “inactive”.

Turning to `CCOCCCNC(=O)c1cc2c(=O)n3ccccc3nc2s1`, the Potency result was “inactive”. Same read-out and setting: for `CC1=C(C(=O)OCC2CCCCC2)C(c2c(F)cccc2Cl)CC(=O)N1` (stereo not drawn) the value was “inactive”; for `O=C(Nc1ccc2nc(SCCOc3ccccc3Cl)sc2c1)c1ccco1`, “inactive”; for `Cc1ccc(CS(=O)(=O)c2ncc(Cl)c(C(=O)Nc3nnc(C)s3)n2)cc1`, 14.1 µM (active). For the compound `COC(=O)c1ccc(CNC(=O)c2ccc3oc(C(C)C)nc3c2)cc1`, the Potency result is “inactive”. As to `CCn1c(SCC(=O)Nc2nc(C)cs2)nnc1C(C)NC(=O)c1ccccc1` (stereo not drawn), the Potency result was “inactive”. Still for that read-out and setting: in the case of `COc1ccc(-c2nnc3ccc(SCc4ccccc4)nn23)cc1` it was 70.8 µM (active).

Consider `CN(C(=O)CN1C(=O)NC(C)(CCc2ccccc2)C1=O)c1ccccc1` (stereo not drawn), for which the Potency result is “inactive”. Consider `CCOC(=O)c1cc(Sc2ccccc2N)cc(C(=O)OCC)n1`, for which the activity, negative = inhibition was 45% [at 102 µM] (inactive). On to `CC(C)c1cc(C(=O)N/N=C/C(Br)=C/c2ccccc2)n[nH]1`, for which the activity, negative = inhibition was -9.73% [at 102 µM] (inactive).

With `COc1ccc(NC(=O)c2c(C)oc3c2CCCC3)cc1`, the activity, negative = inhibition is -13.4% [at 102 µM] (inactive).

On to `COc1ccc(OC(C)C(=O)NCCc2nc3ccccc3[nH]2)cc1` (stereo not drawn), for which the Potency entry was “inactive”. In the case of `CN(CC(=O)Nc1ccc(F)cc1)C(=O)c1ccc(-c2ccc(Cl)cc2)o1`, the Potency was 79.4 µM (active).

As to `COc1ccc2oc(=O)c(-c3cn4c(n3)sc3cc(OC)ccc34)cc2c1`, the Potency entry was “inactive”. On the same count and under the same terms, in the case of `CCN(CC)c1ccc(NS(=O)(=O)c2cc(-c3cc(C)no3)ccc2C)c(C)c1` it was 3.16 µM (active); in that of `CN(C(=O)CSc1nc2ccccc2n1Cc1ccccc1C#N)c1ccccc1`, “inactive”.
